Assay results reported in PubChem BioAssay (EPA / NIEHS).
Inconclusive results are not listed. Activity calls are given as the source filed them. The calls were made as follows: active = hit-call score of the fitted dose curve at least 0.9, where 1 is the maximum; inconclusive = response in the unintended direction; inactive = score below 0.9.

Experiment: CCTE_Simmons_MITO_viability: CellTiter-Glo Viability Assessment for CCTE's HepG2 Seahorse XF Respirometric Screening Assay [post-hoc], Simmons Lab (AID 2284007);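 as to AC50: cells exposed to chemical for 90 min before the ATP read; actives lower ATP signal relative to DMSO baseline meaning reduced viability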
Protocol: CCTE_Simmons_MITO is cell-based, respirometric assay using HepG2 cells and a Seahorse XF Analyzer to measure oxygen consumption rates over four temporal phases spanning a total of 72 minutes: pre-injection (pre-treatment), basal (following test compound injection), maximal (following FCCP uncoupler injection), and inhibited (following rotenone/antimycin A injection)CCTE_Simmons_MITO_viability is one of 4 assay components measured from the CCTE_Simmons_MITO assay. It is designed to make measurements of ATP content, a form of viability reporter, as detected with bioluminescence signals by Luciferase-coupled ATP quantitation technology. Data from the assay component CCTE_Simmons_MITO_viability was analyzed at the endpoint, CCTE_Simmons_MITO_viability, in the positive analysis fitting direction relative to DMSO as the negative control and baseline of activity. Using a type of viability reporter, measures of ATP content for loss-of-signal activity can be used to understand the viability. To generalize the intended target to other relatable targets, this assay endpoint is annotated to the cell cycle intended target family, where the subfamily is cytotoxicity.
Test chemicals were administered as a titrated series of 7 concentrations from 125 nM up to 100 uM [final] for 90 minutes prior to single endpoint detection. Three biological replicates of technical singles were run for every chemical concentration tested. Dimethylsulfoxide [DMSO] was used as the vehicle control. Dichlone [DCNQ] was used as the positive control and was administered as a titrated series of 8 concentrations from 10 nM up to 100 uM [final].

| Compound | outcome | AC50 |
| --- | --- | --- |
| CSC1=N[C@@](C)(c2ccccc2)C(=O)N1Nc1ccccc1 | inactive | – |
| CON=C(C(=O)OC)c1ccccc1CON=C(C)c1cccc(C(F)(F)F)c1 | inactive | – |
| CCC(=O)Nc1ccc(Cl)c(Cl)c1 | inactive | – |
| CCOP(=S)(Oc1cnc(C(C)(C)C)nc1)OC(C)C (centres undefined) | inactive | – |
| CCCSP(=O)(OCC)SCCC | inactive | – |
| CCc1cccc(C)c1N(C(=O)CCl)C(C)COC (centres undefined) | inactive | – |
| FC(F)C(F)(F)OCC(Cn1cncn1)c1ccc(Cl)cc1Cl (centres undefined) | – | 16.9 µM (active) |
| CC(C)N(C(=O)SCC(Cl)=C(Cl)Cl)C(C)C | inactive | – |
| C#CCC1=C(C)C(OC(=O)C2C(C=C(C)C)C2(C)C)CC1=O (centres undefined) | inactive | – |
| CCCCOC(=O)[C@@H](C)Oc1ccc(Oc2ccc(C#N)cc2F)cc1 | inactive | – |
| C[Si](Cn1cncn1)(c1ccc(F)cc1)c1ccc(F)cc1 | – | 10.3 µM (active) |
| CC[C@H](C)[C@H]1O[C@]2(C=C[C@@H]1C)C[C@@H]1C[C@@H](C/C=C(\C)[C@@H](O[C@H]3C[C@H](OC)[C@@H](O[C@H]4C[C@H](OC)[C@@H](NC)[C@H](C)O4)[C@H](C)O3)[C@@H](C)/C=C/C=C3\CO[C@@H]4[C@H](O)C(C)=C[C@@H](C(=O)O1)[C@]34O)O2 | – | 86.9 µM (active) |
| O=[N+]([O-])c1cc(C(F)(F)F)c(Cl)c([N+](=O)[O-])c1Nc1ncc(C(F)(F)F)cc1Cl | inactive | – |
| CC(C)=CC1C(C(=O)OCN2C(=O)C3=C(CCCC3)C2=O)C1(C)C (centres undefined) | inactive | – |
| CC(C1CC1)C(O)(Cn1cncn1)c1ccc(Cl)cc1 (centres undefined) | inactive | – |
| CCOP(=O)(NC(C)C)Oc1ccc(SC)c(C)c1 (centres undefined) | inactive | – |
| O=C(O)c1cc(Oc2ccc(C(F)(F)F)cc2Cl)ccc1[N+](=O)[O-] | inactive | – |
| C=C(C)[C@H]1Cc2c(ccc3c2O[C@@H]2COc4cc(OC)c(OC)cc4[C@@H]2C3=O)O1 | – | 13.3 µM (active) |
| N#CSCSC#N | – | 67.6 µM (active) |
| CC1(C(=O)Nc2ccc(O)c(Cl)c2Cl)CCCCC1 | inactive | – |
| CCC(CC)Nc1c([N+](=O)[O-])cc(C)c(C)c1[N+](=O)[O-] | inactive | – |
| COP(=O)(OC)OC(Br)C(Cl)(Cl)Br (centres undefined) | – | 50 µM (active) |
| CCCOCC(=Nc1ccc(Cl)cc1C(F)(F)F)n1ccnc1 | – | 18.2 µM (active) |
| CCc1cccc(CC)c1N(COC)C(=O)CCl | inactive | – |
